# Reference: article PMC5540273 (PLoS ONE, 2017)
# What was measured:
# Conditions in all cases: concentration: 1 μM, replicates: in singlicate; n = 1
# [1] = test system: GRK1
# [2] = test system: T1, GRK2
# T1 construct: gene ADRBK1
# [3] = test system: T2, GRK3
# T2 construct: gene ADRBK2
# [4] = test system: GRK4
# [5] = test system: GRK7
# [6] = test system: GSK3A
# [7] = test system: GSK3B
# [8] = test system: T3, HASPIN
# T3 construct: gene GSG2
# [9] = test system: HCK
# [10] = test system: HIPK1
# 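Also: KINOMEscan kinase panel screen.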
SMILES,%Inh [1],%Inh [2],%Inh [3],%Inh [4],%Inh [5],%Inh [6],%Inh [7],%Inh [8],%Inh [9],%Inh [10]
Cc1cc(N2CCC(NS(=O)(=O)c3ccc(F)cc3)CC2)nc(Nc2cccc(C#N)c2)n1.O=C(O)C(F)(F)F [GSK1653537],0%,0%,16%,22%,0%,0%,0%,0%,0%,0%
O=C(CCO)NCCn1ccc2ncnc(Nc3ccc(Oc4cccc(C(F)(F)F)c4)c(Cl)c3)c21,13%,0%,0%,0%,0%,6%,0%,0%,36%,19%
CSc1nn2c(=O)cc(N3CCOCC3)nc2n1Cc1cccc(Cl)c1Cl [GSK2347225],20%,0%,0%,17%,0%,16%,8%,0%,0%,11%
O=C(Nc1n[nH]c2nc(-c3ccco3)c(Br)cc12)c1ccc(CN2CCCC2)cc1.O=C(O)[C@H](O)[C@@H](O)C(=O)O [SB-742352],6%,0%,0%,20%,0%,76%,15%,15%,26%,0%
Clc1cc(Nc2ncnc3cc[nH]c23)ccc1OCc1ccccn1,15%,0%,9%,25%,14%,6%,7%,0%,41%,28%
Clc1ccc(-c2cc(-c3c[nH]nc3-c3ccccn3)ccn2)cc1 [GW681251],43%,0%,11%,0%,0%,7%,32%,0%,0%,7%
C[C@@H]1CCN(C(=O)CO)C[C@@H]1N(C)c1ncnc2[nH]ccc12,16%,17%,22%,0%,25%,0%,0%,8%,25%,15%
O=c1cc(N2CCOCC2)nc2n(Cc3cccc(Cl)c3)ccn12 [GSK2296823],15%,0%,12%,47%,0%,28%,7%,0%,0%,12%
O=C(c1ccc(-c2cc(-c3c[nH]nc3-c3ccccn3)ccn2)cc1)N1CCCC1 [GW792479],21%,0%,0%,0%,0%,14%,0%,2%,12%,42%
Cn1cc(-c2ccc3c(c2)CCN3C(=O)Cc2cccc(C(F)(F)F)c2)c2c(N)ncnc21 [GSK2606414],5%,4%,0%,100%,0%,0%,0%,0%,0%,0%
FC(F)(F)c1cc(Nc2nccc(-c3c(-c4ccc(Cl)cc4)nn4ncccc34)n2)ccc1Cl [GW829351],0%,0%,0%,10%,0%,26%,0%,0%,0%,3%
COc1cc2c(Nc3cccc(NC(=O)c4ccccc4)c3)ncnc2cc1OCCCN1CCOCC1 [GSK223810],0%,14%,0%,15%,0%,0%,0%,0%,0%,0%
COC(=O)c1cccc(NC(=O)NCCNc2ccnc(Nc3ccc(F)cc3)n2)c1 [GSK1379883],0%,0%,17%,2%,0%,19%,0%,37%,0%,0%
CS(=O)(=O)CCNCc1ccc(-c2ccc3ncnc(Nc4ccc(OCc5ccccc5)c(Cl)c4)c3c2)o1.Cl [GW574783],2%,1%,20%,0%,0%,8%,1%,30%,18%,0%
C[C@H]1CC[C@@H](C(=O)Nc2ccccc2)CN1c1cc(-c2ccc3c(N)n[nH]c3c2)nc(N)n1 [GSK2283293],0%,0%,31%,25%,0%,0%,0%,0%,3%,22%
CNc1nccc(-c2c(-c3ccc(F)cc3)ncn2C2CCN(C)CC2)n1 [SB-222903],0%,90%,0%,0%,0%,3%,0%,6%,26%,10%
Cc1ccc(C)c(NC(=O)NCCNc2ccnc(Nc3ccc(F)cc3)n2)c1 [GSK1379878],0%,0%,17%,0%,0%,3%,0%,4%,0%,0%
